29 compounds from PubChem BioAssay AID588342 (National Center for Advancing Translational Sciences (NCATS), 2011) can be followed below.

Structures are written as SMILES. In all, about 360,000 compounds went through this assay and about 25,000 (6.9%) were called active. Roughly 9% stayed inconclusive and do not appear here. This excerpt belongs to a sample that is enriched for actives. Unmarked numbers belong to inactive results. The call rests on the fitted dose curve; in most records, active means well fitted inhibition curve with a large enough effect; inconclusive means small, poorly fitted or top-dose-only effect; inactive means flat fitted curve, though single readings scatter.
Potency means the concentration at half of the fitted maximal effect.

Sequence of Luciferin 4-monooxygenase (Photinus pyralis) (P08659 whole entry, looked up): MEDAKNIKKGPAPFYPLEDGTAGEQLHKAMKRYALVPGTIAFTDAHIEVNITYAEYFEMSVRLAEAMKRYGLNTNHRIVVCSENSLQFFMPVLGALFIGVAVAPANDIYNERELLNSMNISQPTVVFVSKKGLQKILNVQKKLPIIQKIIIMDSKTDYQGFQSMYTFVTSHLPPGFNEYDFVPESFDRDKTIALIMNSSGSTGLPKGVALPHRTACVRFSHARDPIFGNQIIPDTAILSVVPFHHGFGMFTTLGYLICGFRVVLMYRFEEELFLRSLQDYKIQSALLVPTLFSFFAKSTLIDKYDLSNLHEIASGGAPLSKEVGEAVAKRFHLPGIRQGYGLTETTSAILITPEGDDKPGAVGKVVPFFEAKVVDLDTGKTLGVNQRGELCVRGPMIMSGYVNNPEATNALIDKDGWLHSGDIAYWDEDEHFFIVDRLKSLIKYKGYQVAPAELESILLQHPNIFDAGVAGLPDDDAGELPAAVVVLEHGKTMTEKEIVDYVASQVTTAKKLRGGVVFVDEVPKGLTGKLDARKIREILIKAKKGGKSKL

The target in the assay is Luciferin 4-monooxygenase (Photinus pyralis) (UniProt P08659). Nature of the assay: qHTS profiling assay for firefly luciferase inhibitor/activator using purifed enzyme and Km concentrations of substrates (counterscreen for miR-21 project). Further: nearly all actives have a fitted effect of over 55% in size.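 On activity change, negative = inhibition: plate controls were vehicle for no effect and reference inhibitor for full effect.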 The note with it: purified FLuc, luminescence inhibition; series mostly up to 57.5 µM; activity change, negative = inhibition: at the top concentration. In short, it runs like this:
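Purified P. pyralis luciferase, 10 nM final, with Km-level 10 uM D-luciferin and 10 uM ATP in 50 mM Tris acetate pH 7.5, 10 mM Mg acetate, 0.01% Tween-20, 0.05% BSA; 6-point qHTS titration about 60 µM downward; luminescence read.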
(qHTS replaces the single test concentration by a dilution series.)
As for `CC(C)CN(C(=O)CSc1ncnc2sccc12)C1CCS(=O)(=O)C1` (centres undefined), the “activity change, negative = inhibition” value is 3.7%. `COc1ccccc1C(=O)NCCC(=O)NC1=NCCS1`: the “activity change, negative = inhibition” value is 0.0399%. Turning to `CCC1CCCCN1S(=O)(=O)c1ccc(NC(=O)c2cc(=O)c3ccccc3o2)cc1` (centres undefined), the “activity change, negative = inhibition” value is -1.88%. As to `CCN(CC)c1ccc2cc(C(N)=O)/c(=N\NC(=O)c3ccncc3)oc2c1`, the Potency was 16.9 µM (active). As to `O=c1[nH]n(-c2ccc([N+](=O)[O-])cc2)c(=O)c2ccccc12`, the “activity change, negative = inhibition” value is -4.92%. The same measure, in the same setting: in the case of `O=C(O[C@H]1[C@H](Cc2ccccc2)NS(=O)(=O)[C@H]2C[C@@H]3C=C[C@]12O3)c1ccc([N+](=O)[O-])cc1` it was 4.04%; in that of `O=C(CSc1cn(CC(=O)N2CCOCC2)c2ccccc12)Nc1ccccc1`, -4.95%; in that of `Cc1ccc2nc(CN3CCN(S(=O)(=O)c4ccc(C)c(C)c4)CC3)oc2c1`, -1.02%. Still for that read-out and setting: the same measure for `Cc1ccc(CNC(=O)c2c(O)nc3c(C)cccn3c2=O)cc1`: -7.24%. The same measure, in the same setting: the same measure for `Cc1ccc(NC(=O)CN2C(=O)C(c3ccc(F)cc3)=NC23CCCCCC3)c(C)c1`: 4.17%; for `COc1ccc(-n2c(SC)nc3sc4c(c3c2=O)CCN(C(C)=O)C4)cc1`: -0.891%.

`Cc1c(NS(=O)(=O)c2cc(C(=O)NCCc3ccc(F)cc3)cc(Cl)c2Cl)c(=O)n(-c2ccccc2)n1C`: the “activity change, negative = inhibition” value was 0.627%.

On to `CN(Cc1ccccc1)C(=O)COc1ccccc1`, for which the Potency was 9.53 µM (active).

Turning to `Cc1ccc(CN(C(=O)COc2ccc(Cl)cc2C)C2CCS(=O)(=O)C2)o1` (centres undefined), the “activity change, negative = inhibition” value is 4.67%.

For `Oc1ccc(Br)cc1/C=N/Nc1ccccn1`, the Potency was 8.49 µM (active). For `Cc1cnc(NC(=O)c2ccc(Cl)nc2)s1`, the Potency is 12 µM (active). Regarding `Cc1ccc2oc(=O)c3cnn(CC(=O)N4CCN(c5cccc(Cl)c5)CC4)c3c2c1`, the “activity change, negative = inhibition” value was 0.67%. The same measure, in the same setting: the same measure for `CCOC(=O)c1cnc2c(c(C)nn2CC)c1Cl`: 1.72%; for `CCc1cc2c(cc(C(=O)OC)n2Cc2nc(-c3ccc(C)cc3)oc2C)s1`: 4.94%.

Regarding `Cc1cccc(/C(N)=N/OC(=O)c2ccccc2Cl)c1`, the Potency was 0.757 µM (active).

Turning to `CCOC(=O)C1CCN(c2nc3c(S(=O)(=O)c4ccc(CC)cc4)nnn3c3ccc(Cl)cc23)CC1`, the “activity change, negative = inhibition” value was -1.37%. Still for that read-out and setting: in the case of `COc1ccc(-n2nc3c(c2NC(=O)c2ccc(N4C(=O)CCC4=O)cc2)CSC3)cc1` it was 3.03%. Take `COc1ccc(-c2noc(C(C)NS(=O)(=O)c3ccc(NC(C)=O)cc3)n2)cc1` (centres undefined): the “activity change, negative = inhibition” value was -1.43%. On the same count and under the same terms, in the case of `Cc1cccc(OCC(=O)N(Cc2ccc(C(C)C)cc2)Cc2ccco2)c1C` it was 0.0838%; in that of `CCc1ccc(NC(=O)c2cc3c(=O)n(Cc4cccnc4)ccc3nc2C)cc1`, -5.95%.

Consider `O=C(CCc1ccccc1)Nc1cccc(-c2nnc(-c3ccco3)o2)c1`, for which the “activity change, negative = inhibition” value is -2.35%.

For the compound `COC(=O)c1ccc(CNC(=O)c2ccc3oc(C(C)C)nc3c2)cc1`, the Potency was 13.5 µM (active). As to `COc1ccc(/C=N/Nc2nc(-c3ccc(C)cc3)c(C#N)c(=O)[nH]2)cc1`, the “activity change, negative = inhibition” value is 2.09%. The same measure, in the same setting: in the case of `Cc1ccc(N(CC(=O)NCC(C)c2ccccc2)S(=O)(=O)N(C)C)cc1` (centres undefined) it was -1.89%.
